For 19 molecules, Potency results are on record in PubChem BioAssay AID493201 (National Center for Advancing Translational Sciences (NCATS), 2011).

The structures appear in SMILES notation. Inconclusive results are not listed. Entries that show only a call come without a potency. The source made the active and inactive calls. The call rests on the fitted dose curve; in most records, active means well fitted activation curve with a large enough effect; inconclusive means small, poorly fitted or top-dose-only effect; inactive means no such curve, though single readings can be large or run the other way.
Potency means the concentration at half of the fitted maximal effect.

The nature of this assay: qHTS Assay for Identifying a Potential Treatment of Ataxia-Telangiectasia: Secondary assay (no NCS) hit validation.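 Further: phosphorylated KAP1 signal as a proxy for ATM-like kinase activity.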 Particulars: A-T patient fibroblasts, AlphaLISA, no DNA damage added, 90 min; series mostly up to 76.9 µM. The method, boiled down: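 hTERT-immortalized A-T patient fibroblasts (F2112), 500 cells/well, exposed to compounds at up to 76.7 uM final without NCS at 37C. KAP-1 phosphorylation measured by AlphaLISA after lysis and 6 h detection at 25C.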
(In general: Quantitative high-throughput screening tests each substance at several concentrations.)
Regarding `CC(C)CNS(=O)(=O)c1cc(C(=O)O)c(Cl)cc1Cl`, the Potency entry is “inactive”.

Take `C=CCN1C(=O)/C(=C/C(=O)OC)S/C1=N\NC(=O)c1ccccc1`: the Potency entry is “inactive”.

Take `COc1ccc(CCn2c(S)nc3ccccc3c2=O)cc1`: the Potency is 41.2 µM (active).

Turning to `COc1cccc(CN(C)CC(=O)NCc2ccc(F)cc2)c1OC`, the Potency entry was “inactive”.

Regarding `CCOc1ccc(NC2=CC(=O)CCC2)cc1`, the Potency result was “inactive”.

Take `CN(Cc1ccccc1)C(=O)c1cccc(N2C(=O)C3CC=CCC3C2=O)c1` (centres undefined): the Potency entry is “inactive”.

For `O=C1C2C3C=CC(CC3)C2C(=O)N1c1cccc(Br)c1` (centres undefined), the Potency entry was “inactive”.

For `O=c1c2cc(Br)ccc2nc(-c2ccccc2)n1O`, the Potency result was “inactive”.

Consider `COc1ccc2nc(NCCCNC(=O)c3cc(OC)c(OC)c(OC)c3)c(C#N)cc2c1`, for which the Potency entry is “inactive”.

On to `N#Cc1c(-c2ccccc2)cc(-c2ccccc2)[nH]c1=O`, for which the Potency result is “inactive”.

As for `Nc1ccc2ncccc2c1`, the Potency entry was “inactive”.

`O=C(O)CCCC(=O)N1N=C(c2ccccc2)CC1c1cccs1` (centres undefined): the Potency entry was “inactive”.

Take `CC(C)(CN1CCN(c2ccccc2)CC1)NS(=O)(=O)c1ccccc1`: the Potency result was “inactive”.

In the case of `O=C(CN1C(=O)c2cccc([N+](=O)[O-])c2C1=O)NCc1ccccc1`, the Potency entry is “inactive”.

For `O=C1C(Cl)=C(Nc2ccc3cn[nH]c3c2)C(=O)c2ccccc21`, the Potency was 1.3 µM (active).

On to `O=C(CNCc1cccs1)Nc1cc(S(=O)(=O)N2CCCC2)ccc1Cl`, for which the Potency entry is “inactive”.

For the molecule `Cc1[nH]c2c(C)cccc2c1CN1CCC(CO)(Cc2ccccc2)CC1`, the Potency is 1.84 µM (active).

For the molecule `CCOC(=O)CNS(=O)(=O)Cc1ccccc1`, the Potency entry is “inactive”.

`CC(C)Nc1nc(Oc2ccc(=O)n(-c3ccccc3)n2)nc(N(C)C)n1`: the Potency result was “inactive”.
